We go through three compounds from PubChem BioAssay AID504527 (The Scripps Research Institute Molecular Screening Center, 2011).

Each structure is given as a SMILES string. The source made the active and inactive calls.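 Rule for the calls: active = two or more serine hydrolases at least half inhibited, plus every target band half blocked in a general-probe test; inactive = under two enzymes half blocked, or any target band not.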

This assay in a line: broad serine hydrolase inhibition in proteome, late-stage follow-up, selectivity assay for PAFAH2 inhibitor project, fluorescence, gel-based ABPP, powder samples (AID 504527). As to conditions: BW5147 murine T-cell proteome, FP-Rh fluorescence, competitor FP-biotin, probe test compound; non-competed targets by FP-biotin, at 20 µM, stronger effect = lower value.
As for `C#CCOCCOCCOCCN(Cc1ccccc1)C(=O)n1nc2cccnc2n1`, the outcome was inactive and the count of non-competed proteins came to 3.

For `C#CCOCCOCCOCCN(Cc1ccccc1)C(=O)n1nccn1`, the compound was classed as active and the count of non-competed proteins was determined as 0.

Turning to `C#CCOCCOCCOCCN(Cc1ccccc1)C(=O)n1ncc(-c2ccccc2)n1`, the compound was classed as active and the count of non-competed proteins is 0.
